Source: PubChem BioAssay
The source made the active and inactive calls. Unless noted, no rule for the calls is given here.

How the values were obtained:
[1] = A549 cell viability effects, profiling panel, calcein-AM fluorescence, 48 h, basal (AID 1162); details: higher = more signal; also: test concentration not given here
[2] = adipocyte viability effects, profiling panel, cell-based, 3T3-L1 adipocytes, calcein-AM fluorescence, 48 h, basal (AID 1163); details: 3T3-L1 adipocytes viability, higher = more signal; also: test concentration not given here
[3] = HepG2 cell viability effects, profiling panel, calcein-AM fluorescence, 48 h, basal (AID 1164); details: higher = more signal; also: test concentration not given here
[4] = MM1S cell viability effects, profiling panel, calcein-AM fluorescence, 48 h, basal (AID 1165); details: higher = more signal;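 also: viability of MM1S multiple myeloma cells under basal unstimulated conditions; test concentration not given here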
[5] = basal RPMI8226 viability, no added stimulus, profiling panel, cell-based, calcein-AM fluorescence, 48 h, PK04 Diversity Set (AID 1166); details: RPMI8226 myeloma viability, higher = more signal;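 also: cells grown under basal conditions without added stimulus; test concentration not given here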
[6] = basal HepG2 mitochondrial membrane potential changes, profiling panel, cell-based, JC-1 fluorescence, 24 h, 100 nL compound (AID 1167); details: higher = more signal; also: test concentration not given here
[7] = basal 3T3-L1 adipocyte mitochondrial potential changes, profiling panel, cell-based, JC-1 fluorescence, 3T3-L1 adipocytes, 24 h, 100 nL compound (AID 1168); details: JC-1 mitochondrial fluorescence, higher = more signal, called active from +8 up or from −8 down; also: test concentration not given here
[8] = basal RPMI8226 mitochondrial membrane potential changes, profiling panel, cell-based, JC-1 fluorescence, 24 h, 100 nL compound (AID 1169); details: RPMI8226 myeloma, JC-1 mitochondrial potential fluorescence, higher = more signal; also: test concentration not given here
[9] = basal MM1S mitochondrial membrane potential changes, profiling panel, cell-based, JC-1 fluorescence, 24 h, 100 nL compound (AID 1170); details: higher = more signal; also: test concentration not given here
[10] = A549 lung cancer cell viability effects, profiling panel, resazurin fluorescence, 24 h, PK04 Diversity Set (AID 1171); details: higher = more signal, called active from +8 up or from −8 down; also: test concentration not given here
[11] = HepG2 liver cancer cell viability effects, profiling panel, resazurin fluorescence, 24 h, PK04 Diversity Set (AID 1172); details: higher = more signal; also: test concentration not given here
[12] = basal S. cerevisiae growth modulation, no modifier, primary screen, OD600, strain BY4716, 24 h, basal condition (AID 1173); details: OD600, 24 h, higher = more signal, called active from +8 up or from −8 down
[13] = MM1S myeloma cell viability, profiling panel, resazurin fluorescence, basal, 24 h, PK04 Diversity Set (AID 1174); details: higher = more signal, called active from +8 up or from −8 down;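 also: MM1S multiple myeloma cell line; test concentration not given here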
[14] = target: Dihydroorotate dehydrogenase (quinone), mitochondrial (Plasmodium falciparum (isolate 3D7)) (UniProt Q08210); assay: PfDHODH enzyme inhibitors, primary screen, biochemical, C-terminal His tag, absorbance 600 nm (AID 1175); details: DCIP absorbance 600 nm, higher = more signal, called active from +8 up or from −8 down;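 also: recombinant parasite enzyme with a five histidine tag at its C terminus; test concentration not given here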
[15] = P. aeruginosa biofilm formation inhibitors, primary screen, strain PAO1, LB-PBS medium, absorbance 600 nm (AID 1176); also: test concentration not given here; details: P. aeruginosa PAO1 growth/biofilm, A600, 12 h; higher = more signal
[16] = S. cerevisiae RM11-1a growth modifiers, primary screen, strain RM11-1a, OD600, basal, 24 h (AID 1177); details: OD600, 24 h, higher = more signal, called active from +8 up or from −8 down;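 also: cultures grown under basal conditions with no added stressor; test concentration not given here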
[17] = E. coli acrAB mutant growth effects, primary screen, E. coli filamentation inducers, strain DRC39, OD650, 24 h (AID 1178); details: higher = more signal, called active from +8 up or from −8 down;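 also: growth measured as culture turbidity by optical density at 650 nm; test concentration not given here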
[18] = E. coli acrAB mutant growth effects, primary screen, E. coli filamentation inducers, strain DRC39, OD650, 48 h (AID 1179);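 also: screen aims at cell division blockers that make cells filament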; details: E. coli DRC39 delta-acrAB growth, higher = more signal, called active from +8 up or from −8 down
[19] = RPMI8226 myeloma cell viability, profiling panel, resazurin fluorescence, basal, 24 h, PK04 Diversity Set (AID 1180); details: higher = more signal;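 also: RPMI8826 multiple myeloma cell line at 5000 cells per well; test concentration not given here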
[20] = target: E3 ubiquitin-protein ligase XIAP (Homo sapiens) (UniProt P98170); assay: XIAP binders, primary screen, biophysical, small-molecule microarray, fluorescence 635 nm (AID 1181); details: small-molecule microarray binding, higher = more signal;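 also: score merges 667 nm emission and signal to noise over triplicate slides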
Chain of E3 ubiquitin-protein ligase XIAP (Homo sapiens) (P98170 whole entry, looked up): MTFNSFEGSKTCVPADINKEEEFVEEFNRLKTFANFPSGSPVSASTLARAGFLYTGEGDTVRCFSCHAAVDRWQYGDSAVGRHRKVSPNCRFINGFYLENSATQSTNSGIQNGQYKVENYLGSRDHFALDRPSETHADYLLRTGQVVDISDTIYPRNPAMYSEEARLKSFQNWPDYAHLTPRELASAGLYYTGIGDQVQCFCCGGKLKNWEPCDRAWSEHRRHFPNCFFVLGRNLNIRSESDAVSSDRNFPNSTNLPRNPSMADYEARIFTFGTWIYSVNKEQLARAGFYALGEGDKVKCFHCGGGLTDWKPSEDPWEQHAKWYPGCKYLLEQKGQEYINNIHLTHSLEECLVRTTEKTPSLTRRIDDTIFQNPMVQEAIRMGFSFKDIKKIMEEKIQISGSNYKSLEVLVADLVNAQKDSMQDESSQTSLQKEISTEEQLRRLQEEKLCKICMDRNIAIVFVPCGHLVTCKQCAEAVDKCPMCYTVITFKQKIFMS

Chain of Dihydroorotate dehydrogenase (quinone), mitochondrial (Plasmodium falciparum (isolate 3D7)) (Q08210 whole entry, looked up): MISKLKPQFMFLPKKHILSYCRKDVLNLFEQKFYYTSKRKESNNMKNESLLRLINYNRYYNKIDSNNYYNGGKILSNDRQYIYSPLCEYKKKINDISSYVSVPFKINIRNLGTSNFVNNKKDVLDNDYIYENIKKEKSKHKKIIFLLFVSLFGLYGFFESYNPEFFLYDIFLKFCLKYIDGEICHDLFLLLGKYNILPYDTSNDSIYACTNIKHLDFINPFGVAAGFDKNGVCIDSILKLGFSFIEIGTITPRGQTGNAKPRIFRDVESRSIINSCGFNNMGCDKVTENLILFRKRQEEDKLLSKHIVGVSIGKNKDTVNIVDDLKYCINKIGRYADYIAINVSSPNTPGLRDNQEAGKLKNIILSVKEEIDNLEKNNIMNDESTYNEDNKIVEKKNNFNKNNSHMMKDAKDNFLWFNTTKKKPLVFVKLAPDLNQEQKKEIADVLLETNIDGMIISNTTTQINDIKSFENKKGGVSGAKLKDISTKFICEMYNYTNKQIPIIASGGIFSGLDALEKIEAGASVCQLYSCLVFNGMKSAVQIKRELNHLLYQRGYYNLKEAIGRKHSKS

Structure (SMILES) | z-score [1] | z-score [2] | z-score [3] | z-score [4] | z-score [5] | z-score [6] | z-score [7] | z-score [8] | z-score [9] | z-score [10] | z-score [11] | z-score [12] | z-score [13] | composite z-score [14] | z-score [15] | z-score [16] | z-score [17] | z-score [18] | z-score [19] | composite z-score [20]
C=CCN1C(=O)[C@@]2(O[C@@H](CCO)[C@H]([Si](C)(C)c3ccc(OC)cc3)[C@H]2C)c2cc(NC(=O)c3ccc(OC)cc3)ccc21 | -0.52 | -0.196 | -4.47 | -2.73 | -4.36 | -1.69 | 1.58 (inactive) | -1.02 | -1.97 | -2.27 (inactive) | -2.49 | -1.77 (inactive) | -3.52 (inactive) | -1.21 (inactive) | 1.53 (inactive) | 1.69 (inactive) | 1.22 (inactive) | 0.586 (inactive) | -4.92 | -0.154
O=C1O[C@H](c2ccccc2)[C@H](c2ccccc2)N2[C@H]1[C@@H](C(=O)O)[C@]1(C(=O)Nc3ccc(C#CC4=CCCCC4)cc31)[C@H]2c1ccccc1OCCO | -0.986 | -1.21 | -4.28 | -3.3 | -4.21 | -3.56 | 1.39 (inactive) | -0.935 | -1.68 | -1.84 (inactive) | -1.19 | -1.17 (inactive) | -5.12 (inactive) | -6.35 (inactive) | 2.36 (inactive) | 1.73 (inactive) | -0.0532 (inactive) | 0.0958 (inactive) | -6.63 | -0.102
O=C1NC(=O)C2C1C=CC(C(O)c1ccccc1)N2Nc1ccc(Cl)cc1Cl (stereo not given) | 0.0862 | -0.0715 | -1.48 | -3.55 | -3.28 | -3.07 | -0.544 (inactive) | -1.09 | -1.59 | -1.92 (inactive) | -2.45 | -17.3 (active) | -1.62 (inactive) | -0.782 (inactive) | 1.43 (inactive) | -15.4 (active) | 0.047 (inactive) | -0.224 (inactive) | -1.55 | 0.54
O=C1NC(=O)C2C1C=CC(C(O)Cc1ccccc1)N2Nc1ccc(Cl)cc1Cl (stereo not given) | 0.447 | -0.0852 | -1.57 | -0.988 | -0.388 | -1.73 | -0.00872 (inactive) | -0.371 | -0.375 | -0.519 (inactive) | -0.985 | -7.58 (inactive) | -1.56 (inactive) | -0.276 (inactive) | 0.53 (inactive) | 0.181 (inactive) | -0.655 (inactive) | -0.603 (inactive) | -1.04 | 0.13
CCCCN1CC=CC23O[C@@H]4C=CCOC(=O)[C@@H]4[C@H]2C(=O)N(CCCCCO)[C@@H]3C1=O (stereo not given in full) | -0.503 | -0.122 | -0.781 | 0.276 | 0.778 | -0.235 | 0.17 (inactive) | -0.0189 | -0.0548 | -0.508 (inactive) | 0.371 | 0.0133 (inactive) | -0.86 (inactive) | -0.165 (inactive) | 0.91 (inactive) | -0.176 (inactive) | -0.967 (inactive) | -0.982 (inactive) | -0.531 | 0.327
COCCOC(=O)N1C(=O)[C@@]2(c3ccccc31)[C@H](c1ccccc1OCCO)N1[C@H](c3ccccc3)[C@H](c3ccccc3)OC(=O)[C@H]1[C@@H]2C(=O)Nc1nc2ccccc2s1 | -0.331 | 0.0264 | -0.271 | -1.39 | -1.54 | -1.51 | 1.79 (inactive) | -1.01 | -1.33 | -1.02 (inactive) | 0.487 | 1.33 (inactive) | -0.442 (inactive) | 0.662 (inactive) | 2.76 (inactive) | 2.22 (inactive) | 0.931 (inactive) | 1.74 (inactive) | 0.0081 | 0.0623
CC(C)c1ccc(NN2C(C(O)c3cc(C(F)(F)F)cc(C(F)(F)F)c3)C=CC3C(=O)N(c4ccccc4)C(=O)C32)cc1 (stereo not given) | -2.37 | 0.15 | -3.12 | -3.4 | -4.14 | -2.69 | -0.414 (inactive) | -0.873 | -1.57 | -2.11 (inactive) | -2.42 | -1.33 (inactive) | -3.12 (inactive) | 0.643 (inactive) | 1.18 (inactive) | 1.79 (inactive) | -0.447 (inactive) | -0.729 (inactive) | -5.25 | 0.0813
CCOC(=O)[C@H]1CC=C2CC1C(=O)N1CCC[C@@H]1[C@@H]2O[Si](C)(C)C(C)(C)C (stereo not given in full) | -1.63 | 0.312 | -1.43 | -2.85 | -4.07 | -2.25 | -1.07 (inactive) | -1.06 | 0.167 | 3.69 (inactive) | 0.706 | -14.4 (active) | 0.425 (inactive) | -0.458 (inactive) | 0.543 (inactive) | -0.335 (inactive) | 0.665 (inactive) | -0.17 (inactive) | 1.04 | -0.167
CCCCN1CC=CC23O[C@@H]4/C=C\CCC(C)OC(=O)C4[C@H]2C(=O)N(CCCCCO)[C@@H]3C1=O (stereo not given in full) | -0.143 | 0.0763 | 0.478 | 1.52 | 0.096 | 0.241 | 0.9 (inactive) | 0.32 | -0.133 | 0.455 (inactive) | 0.389 | 0.0305 (inactive) | 0.96 (inactive) | 0.18 (inactive) | 0.646 (inactive) | -0.0125 (inactive) | 0.511 (inactive) | 0.35 (inactive) | 0.05 | -0.0436
